In ChEMBL document CHEMBL4513216, “Probing the Open Global Health Chemical Diversity Library for Multistage-Active Starting Points for Next-Generation Antimalarials” (ACS Infect Dis, 2020):
Out of some 68,000 compounds screened, about 2,700 (4%) showed an effect of 50% or more. For the sample, strong results were picked, then their nearest neighbours and some compounds at random.

What follows are compounds tested on Plasmodium berghei (assay: Screen against P. berghei liver stage (PbLuc), transformed with Luciferase, at 2uM). Settings: tested at 2 uM.
Assay type: functional, HepG2

Structure (SMILES)	INHIBITION [%]
CCN(Cc1ccc2c(c1)OCCO2)S(=O)(=O)N(C)C(C)C	63.95
Cn1cc(CN2CC[C@@H]3O[C@H](C(=O)N4CCOCC4)C[C@@H]32)cn1	86.68
Cc1nc(CCNC(=O)NCc2cccc(N(C)C)n2)cs1	53.45
CN(Cc1noc(C2CC2)n1)C1CCN(CCn2cccn2)C1 (centres undefined)	10.1
Cc1nccn1CC1CCCN1S(=O)(=O)Cc1ccccc1 (centres undefined)	0.26
O=C(c1ccnc(-n2ccnc2)c1)N1CCCC(n2cccn2)C1 (centres undefined)	-58.05
Cc1cc(C(=O)N(CC(F)(F)F)C2CCOCC2)c(C)o1	7.68
Nc1no[n+]([O-])c1C(=O)NCc1ccccn1	-18.45
O=C(NCc1ccoc1)Nc1cc(C(F)(F)F)c[nH]c1=O	-7.02
CCS(=O)(=O)c1ccccc1N1CCC(NC(C)=O)CC1	-0.64
OC(CNCCn1cccn1)c1ccc(C(F)(F)F)cc1 (centres undefined)	-33.92
O=C(O)C1(Cc2ccc(F)cc2F)CCCN(Cc2ccncc2)C1 (centres undefined)	43.57
CCOC(=O)N1CCC(NC(=O)c2cccc(C3CCCNC3)c2)CC1 (centres undefined)	35.15
CC(C)=CCC1(C(=O)O)CCCN(CCC(=O)NC2CC2)C1 (centres undefined)	9.43
CC(NC(=O)N(C)Cc1cccc(OC(F)F)c1)c1nncn1C (centres undefined)	59.03
CN(Cc1ccccc1)CC(O)Cn1cnc2ccc(Br)cc2c1=O (centres undefined)	-12.19
O=C1CN(C(=O)CN(CC2CCC2)CC(F)(F)F)CCN1	19.92
NC(=O)c1cc(C2CCCN(Cc3ccc4c(c3)OCCO4)C2)n[nH]1 (centres undefined)	-16.03
CN1CCN(C)C2(CCN(Cc3ccc(C4CCCCO4)o3)CC2)C1 (centres undefined)	-6.27
COc1c(Cl)cccc1NCc1csc(NC(C)=O)n1	-49.16
CCc1cc(CNC(=O)N2Cc3ccccc3N(C)CC2C)[nH]n1 (centres undefined)	-19.7
COc1ccc(C(C)CCNC2CCN(c3ccccn3)CC2)cc1 (centres undefined)	3.2
Cc1ccc(CN(Cc2ccccn2)C(=O)C2CCCCCN2C)s1 (centres undefined)	-42.41
CN(CC(=O)N1CCOCC(CO)C1)Cc1ccccn1 (centres undefined)	14.96
CCC(C)CNCC1(S(C)(=O)=O)CCOCC1 (centres undefined)	10.03

Structure (SMILES)	INHIBITION [%]
CC(O)c1cccc(Nc2nc(NCCO)c3ccccc3n2)c1 (centres undefined)	60.26
CC(C)n1cnc2c(N3CCCC3)nc(C3CCNCC3)cc21	14.39
CCn1cnnc1C1CCN(C(=O)COc2ccccc2OC)CC1	-16.51
CNc1cc(C2CCCNC2)nc(C)n1 (centres undefined)	-23.54
c1cnn(C[C@@H]2C[C@@H]3CN(CC4CC4)CC[C@@H]3N2c2nccs2)c1	-11.68
Cc1nn(C)c(C)c1C(=O)N1CCN(C(=O)CC2CCCCC2)CC1	43.44
O=C(NCc1ccncc1)N(Cc1ccccc1F)C1CC1	14.83
FC(F)(F)C1CCc2nnc(CNCc3cccs3)n2C1 (centres undefined)	58.98
COc1ccc(C[C@H]2CN(C3CCOCC3)CC[C@H]2OCC2CC2)cc1	68.29
COc1cccc(CC(=O)N2CCC(NCc3c[nH]nc3C)CC2)c1	55.06
CN1CCN(c2ncc3c(=O)n(Cc4ccco4)ccc3n2)CC1	59.01
Cc1nn(C)c(N(C)C)c1CNC(C)COc1cccc(F)c1 (centres undefined)	34.83
CCN(CC)C1COc2c(cc(Br)c(C)c2C)C1=O (centres undefined)	24.56
CC(C)c1nc(C2CCCN2c2cnc3ccccc3n2)no1 (centres undefined)	1.41
CCc1nccn1C1CCCN(C(=O)c2cnn3ccc(C)nc23)C1 (centres undefined)	-14.3
O=C1COc2c(cccc2C(=O)N2CCCC2Cn2cccn2)N1 (centres undefined)	24.56
CCN(CCO)C(=O)C1CCC(=O)N(CCc2cccc(F)c2)C1 (centres undefined)	30.62
N#Cc1ccccc1N1CC2(CCCCN2CC2CC2)CC1=O (centres undefined)	-47.71
Cc1ccccc1CS(=O)(=O)CC(=O)N(C)Cc1ccccc1F	-38.35
CNC(=O)CN1C(=O)CCC12CCCN(CCc1ccccc1)C2 (centres undefined)	0.2
CCCc1nc(C(C)(C)NC(=O)C2CC(=O)N(CC3CC3)C2)no1 (centres undefined)	71.48
CCCNC(=O)C(C)Oc1ccc(F)cc1 (centres undefined)	23.68
COCCC(=O)Nc1cnn(COc2ccc(F)cc2Cl)c1	-17.37
CS(=O)(=O)c1ccc(C(=O)NCCNc2ncccn2)cc1	35.65
CCCc1cc(CNC2CCN(c3cc(C)nc(N)n3)CC2)on1	-13.81

Structure (SMILES)	INHIBITION [%]
CC(C)Oc1ccc(C(=O)N2CC[C@H](O)[C@@H](n3ccnc3)CC2)cc1	52.69
Cc1ccc(C(CNCc2ccncc2)N2CCOCC2)s1 (centres undefined)	-27.89
Cc1noc(C)c1CN1CCc2ncnc(-c3ccccc3)c2CC1	-20.87
O=C(CCn1cccn1)NS(=O)(=O)N1CCCc2ccccc21	-1.45
O=C(c1cn(-c2ccccc2)nn1)N1CCCC(n2cccn2)C1 (centres undefined)	-3.05
COc1ccc(-c2cnc(N(C)C)nc2C2CNCCO2)cc1 (centres undefined)	38.42
CC(CNC1CCN(Cc2ccncc2)CC1)c1ccc(F)cc1F (centres undefined)	26.99
CCCc1cc(NC2CCc3nc(C(C)C)nn3C2)n2ncnc2n1 (centres undefined)	-43.09
O=C(c1ccc2ccccc2c1)C1CCCN(C(=O)Cn2cncn2)C1 (centres undefined)	25.9
Cn1ccnc(Sc2ccccc2)c1=O	50.53
CN1CCC(N(C)C[C@H]2CC[C@@H](Cc3ccc4occc4c3)O2)CC1	-10.59
CNC(=O)CCOC(=O)c1cccc(-n2ccc(C(F)(F)F)n2)c1	13.1
CN(CCCNC(=O)c1ccc(C#N)cc1)CC(F)(F)F	26.11
Cc1cc(CNCc2c(C)nn(C)c2N2CCOCC2)no1	65.77
CCc1nc(C(=O)N2CCCCC2)nn1-c1ccccc1Cl	-41.76
NC(=O)NC(=O)CCSc1ccccc1Cl	12.14
O=C1CCCN1Cc1nnc2n1CCN(Cc1ccoc1)CC2	-11.91
NC(=O)CCOc1ccc(NC(=O)c2ccccc2OC(F)F)cc1	58.14
CN(Cc1ccon1)C(=O)CN1C(=O)OC(C)(C)C1=O	70.76
CCN(Cc1ccccc1)C(=O)CN1CCCC(Cn2cncn2)C1 (centres undefined)	33.16
c1cnnc(N2CCCC(NCc3cccc4c3OCO4)C2)c1 (centres undefined)	-9.98
Cc1ncsc1CN1CCn2c(COc3cccnc3)cnc2C1C (centres undefined)	-48.36
CSCc1noc(Cn2ncn3cccc3c2=O)n1	46.15
CCc1cc(C(=O)N[C@@H]2CC[C@@H](N3CCOCC3)[C@@H]2O)no1	-49.75
